Assay results as given in PubChem BioAssay AID2796 (The Scripps Research Institute Molecular Screening Center, 2010).
In all, about 320,000 compounds went through this assay and about 8,000 (2.5%) were called active. The full list was thinned out, with actives kept by preference. Values without a mark were called inactive. Cut-off read from the data, not from the text of the source: active = activation above about 47%; inactive = the rest.

The molecules below were run against Aryl hydrocarbon receptor (Homo sapiens) (UniProt P35869) (assay: AHR activators, primary screen, cell-based, luminescence, luciferase reporter, human (AID 2796;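 note: 0% = vehicle wells and 100% = reference agonist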)). Conditions: AHR-responsive luciferase reporter cells, at 5 µM, hits give high values.
Chain of Aryl hydrocarbon receptor (Homo sapiens) (P35869 whole entry, looked up): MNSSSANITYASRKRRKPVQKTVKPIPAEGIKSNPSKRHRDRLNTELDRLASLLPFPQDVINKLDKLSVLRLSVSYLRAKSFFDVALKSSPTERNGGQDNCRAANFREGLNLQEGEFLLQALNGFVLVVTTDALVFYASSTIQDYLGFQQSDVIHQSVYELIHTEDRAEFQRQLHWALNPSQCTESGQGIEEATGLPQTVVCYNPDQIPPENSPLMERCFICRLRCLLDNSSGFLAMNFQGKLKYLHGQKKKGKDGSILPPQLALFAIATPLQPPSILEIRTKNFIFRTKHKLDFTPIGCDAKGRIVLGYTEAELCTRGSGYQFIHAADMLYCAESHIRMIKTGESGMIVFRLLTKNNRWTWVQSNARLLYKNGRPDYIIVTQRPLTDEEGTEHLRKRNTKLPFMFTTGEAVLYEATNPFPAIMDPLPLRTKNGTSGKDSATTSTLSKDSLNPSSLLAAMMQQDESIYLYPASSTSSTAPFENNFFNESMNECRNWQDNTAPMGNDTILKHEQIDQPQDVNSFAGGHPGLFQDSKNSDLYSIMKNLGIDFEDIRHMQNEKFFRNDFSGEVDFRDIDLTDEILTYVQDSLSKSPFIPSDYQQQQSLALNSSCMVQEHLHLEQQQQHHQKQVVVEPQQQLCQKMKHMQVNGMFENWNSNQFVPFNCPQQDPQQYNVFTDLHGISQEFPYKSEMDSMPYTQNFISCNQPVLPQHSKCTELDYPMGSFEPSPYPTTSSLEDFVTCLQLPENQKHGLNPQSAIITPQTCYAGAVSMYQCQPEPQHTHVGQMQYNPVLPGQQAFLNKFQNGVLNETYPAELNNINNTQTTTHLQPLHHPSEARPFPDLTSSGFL

| SMILES | activation |
| --- | --- |
| O=C1c2ccccc2C2=Nc3ccccc3SC(c3ccccc3F)C12 (stereo not drawn) | 74.3% (active) |
| CCOc1ccccc1NC(=O)COc1ccc(S(=O)(=O)N2CCCC2)cc1 | 7.9% |
| CC(C)c1ccc(C2C(C#N)=C(N)Oc3c2oc(CO)cc3=O)cc1 (stereo not drawn) | 1.15% |
| Cc1cc(=O)[nH]c(N/N=C/c2ccc3c(c2)OCCO3)n1 | 14.6% |
| O=C(Nc1nnc(-c2ccccc2)o1)c1cc(-c2cccs2)nc2ccccc12 | 5.25% |
| Cc1no[n+]([O-])c1COc1ccccc1/C=C1\NC(=S)NC1=O | 25.2% |
| CCOc1ccc(CN2CCN(CCCc3ccccc3)C(CCO)C2)cc1 (stereo not drawn) | 0.01% |
| N#Cc1nc(-c2cccc3ccccc23)oc1N | -2.82% |
| CCc1cc2c(=O)c(-c3ccc(F)cc3)c(C(F)(F)F)oc2cc1OCC(=O)O | 8.09% |
| C/C(=N\NC(=S)NC1CCCCC1)c1ccc(C)o1 | 8.26% |
| N#CC1(NC(=O)COc2ccc3oc4ccccc4c3c2)CCCCC1 | 4.73% |
| Cc1cccc(NS(=O)(=O)c2ccc([N+](=O)[O-])cc2)n1 | 1.34% |
| COCC(C)n1c(C)cc(C(=O)CSc2cc(C)c3ccccc3n2)c1C (stereo not drawn) | 43.7% |
| O=S(=O)(Nc1ccc(-n2cnnn2)cc1)c1ccc(Cl)cc1 | 1.5% |
| Cc1cc(C(=O)COc2ccccc2[N+](=O)[O-])c(C)n1-c1cccc(S(=O)(=O)N2CCOCC2)c1 | 10.1% |
| CCOC(=O)c1ccc(NC(=O)c2ccc(NC(=O)C3CCCO3)cc2)cc1 (stereo not drawn) | 3.91% |
| COc1ccc(/C=N/NC(=O)c2ccc3c(c2)OCCO3)c(OC)c1 | 2.32% |
| Cc1[nH]n(-c2ccccc2)c(=O)c1/C=N/NC(=O)c1ccoc1C | 24.8% |
| COc1ccccc1-c1nnc(SCC(=O)N2CC(C)CC(C)C2)o1 (stereo not drawn) | 29% |
| CCc1ccccc1N(CC(=O)N1CCN(c2ccccc2F)CC1)S(C)(=O)=O | -0.81% |
| Nc1[nH][nH]c(=O)c1N=Nc1ccc2c(c1)OCO2 | 96.5% (active) |
| CC(=O)C1=C(O)C(=O)N(c2ccc(Br)cc2)C1c1ccc([N+](=O)[O-])cc1 (stereo not drawn) | 62.3% (active) |
| CSC1=N/C(=C\C=C\c2cccs2)C(=O)S1 | 8.97% |
| CCN(CC)S(=O)(=O)c1cccc(-c2n[nH]c(=S)n2/N=C/c2ccc(C(=O)OC)cc2)c1 | 5.2% |
| CCc1ccc(CNC(=O)CCc2nc(-c3cccs3)no2)cc1 | 4.73% |

| SMILES | activation |
| --- | --- |
| COc1ccccc1C(=O)NC(=S)Nc1ccccc1N1CCCCC1 | 76.4% (active) |
| COc1ccc(Nc2ncnc3ccc(Br)cc23)c(OC)c1 | 52.9% (active) |
| Cc1cc(NC(=O)CCC(=O)N(CC(=O)NCC2CCCO2)c2ccccc2)no1 (stereo not drawn) | -0.82% |
| Cc1ccc2c(CC(=O)NCc3cccs3)coc2c1 | 8.24% |
| COc1ccc(CCNC(=O)c2nnc(CS(=O)(=O)c3ccccc3)o2)cc1OC | -2.96% |
| O=c1c2cc(-c3ccccc3)sc2nc2n1N=C(c1cccs1)CS2 | 58.8% (active) |
| Cn1c(C(=O)NCCCN2CCN(c3cccc(Cl)c3)CC2)cc2c(=O)n(C)c3ccccc3c21 | 7.28% |
| CSCCC1NC2(C(=O)Nc3ccc(Cl)cc32)[C@@H]2C(=O)N(C3CCCC3)C(=O)[C@H]12 (stereo partly drawn) | 8.17% |
| O=c1ccc2cc(S(=O)(=O)Nc3ccccc3F)ccc2o1 | -0.99% |
| C#CCCOC(=O)N1C2=NC(C(=O)OC)=C(C(=O)OC)[C@@H]3N(C)c4ccc(OC)cc4[C@]23C[C@H]1C(=O)OC | -1.46% |
| NNc1nc2c(Cl)cccc2s1 | 115% (active) |
| O=C(Nc1ccc(N2CCOCC2)nc1)c1c(F)cccc1F | -5.89% |
| Cc1cc(O)c(Sc2ccccc2)c(=O)o1 | 0.97% |
| O=C(N/N=C/c1ccco1)c1ccc(C(=O)N/N=C/c2ccco2)o1 | 86% (active) |
| CC1Cc2ccccc2N1C(=O)CSc1nnc(-c2ccc(S(=O)(=O)N3CCCC3)cc2)n1C (stereo not drawn) | 1.18% |
| CCCCC(=O)Nc1nc(C)c(-c2csc(Nc3ccc(Cl)cc3)n2)s1 | 49.2% (active) |
| Cc1ccc(NC(=O)CSc2nnc(CNC(=O)c3ccccc3F)o2)cc1Cl | 26.2% |
| CCn1c(CSc2ncccn2)nnc1SCC(=O)N1c2ccccc2CC1C (stereo not drawn) | -1.92% |
| CC[C@@]1(C(=O)OC)N[C@H](CN(C)C(C)=O)[C@@H]2C(=O)N(C)C(=O)[C@@H]21 | -0.36% |
| CCOc1ccc(NC(=O)[C@H](C)NC(=O)C2CC(=O)N(c3ccc(OC)cc3)C2)cc1 (stereo partly drawn) | 1.62% |
| Cn1c(=NC(=O)c2cnccn2)sc2ccccc21 | 13.9% |
| CCOC(=O)Cc1csc(NC(=O)COc2ccc3c(C)cc(=O)oc3c2)n1 | 59.9% (active) |
| CS(=O)(=O)c1ccc2nnn(OCC(=O)Nc3cccc(C#N)c3)c2c1 | 5.17% |
| CCc1nc(Nc2ccc(NC(C)=O)cc2)c2oc3ccccc3c2n1 | 5.36% |
| C[C@H](NC(=O)C1CCN(S(=O)(=O)c2ccccc2)CC1)C(=O)NCc1ccccc1 | 1.44% |

| SMILES | activation |
| --- | --- |
| O=C(OCC(=O)N1CCCCC1)c1ccc(OC(F)(F)F)cc1 | 0.31% |
| Cc1ccc(OCc2n[nH]c(=S)n2-c2ccccc2)cc1 | 2.23% |
| COC(=O)c1ccc(COC(=O)CNC(=O)c2cccc(OC)c2)o1 | 0.14% |
| COc1cccc(C(=O)Nc2cccnc2)c1OC | 19.2% |
| O=C(COC(=O)c1ccc(O)cc1O)NNC(=O)c1cccs1 | 0.36% |
| COc1ccc(N2C(=O)C3C(C2=O)C(C(=O)c2ccccc2)N2CCCC32)cc1 (stereo not drawn) | 5.21% |
| N#CCCCn1c(O)c(N=NC(=O)C(O)c2ccccc2)c2ccccc21 (stereo not drawn) | 6.74% |
| Cc1ccc(Sc2cc(N3CCOCC3)nc(-c3ccccc3)n2)cc1 | 3.2% |
| Cc1ncn2cc(-c3ccc(Cl)cc3Cl)[nH]c(=O)c12 | 56.5% (active) |
| Nc1nonc1-n1nnc(C(=O)N/N=C/c2c[nH]c3ccccc23)c1-c1ccccc1 | 15.2% |
| CN(C)c1ccc(NC(=O)CN2C3CCCC2CC(NC(=O)c2ccccc2)C3)cc1 (stereo not drawn) | 7.23% |
| O=c1[nH]n(-c2ccc([N+](=O)[O-])cc2)c(=O)c2ccccc12 | 1.45% |
| Cc1ccc2c(N)c(C(=O)c3ccccc3)sc2n1 | 46.1% |
| CCOC(OCC)c1ccc(/C=C\c2nccc(N)n2)cc1 | 2.83% |
| O=C(CN1C(=O)NC2(CCCC2)C1=O)Nc1cc(C(F)(F)F)ccc1N1CCOCC1 | -0.32% |
| O=c1ccnc(Nc2ccc(Cl)cc2)[nH]1 | 2.65% |
| CCOC(=O)[C@H]1[C@H]2COc3ccccc3[C@@H]2N2C(=O)CN(Cc3ccccc3)C(=O)[C@@]12C | 0.71% |
| Cc1ccc(CNCc2ccc3c(c2)OCO3)c(C)c1 | 2.41% |
| COc1ccc(CCNC(=O)COC(=O)c2ncc(Cl)c(Cl)c2Cl)cc1OC | -0.83% |
| CCOc1cc(/C=N/NC(=O)c2cc(-c3ccccc3)nc3ccccc23)ccc1O | 16.1% |
| CCn1c(SCC(=O)NC2CC2)nnc1-c1ccccc1OC | 14.6% |
| Cc1ccc(C)c(NC(=O)COC(=O)Cn2c(C)csc2=O)c1 | 2.35% |
| CCOc1ncccc1C(=O)NNC(=O)c1cccc(S(=O)(=O)Nc2ccccc2OC)c1 | -1.36% |
| CSc1ccccc1-c1nnc(-c2ccc(Cl)cc2)o1 | 52.9% (active) |
| COc1ccc(NC(=O)CN(C)CC(=O)Nc2cccc(C(F)(F)F)c2)cc1 | 0.79% |

| SMILES | activation |
| --- | --- |
| COc1ccc(/C=C/c2noc(-c3ccccc3OC(C)=O)n2)cc1 | 2.04% |
| Oc1cccc2ccc(/C=C/c3ccc(Br)s3)nc12 | 52.2% (active) |
| O=C(Nc1ccc(-c2csc(Nc3cccc(C(F)(F)F)c3)n2)cc1)c1cccc(C(F)(F)F)c1 | 114% (active) |
| CC(NC(=O)c1cc(=O)[nH]c2ccccc12)c1ccc(F)cc1F (stereo not drawn) | -1.44% |
| CCC1(C)Cc2c(sc3nc(SC)[nH]c(=O)c23)CO1 (stereo not drawn) | -2.64% |
| N#Cc1ccc(C2N=C(c3ccccc3)NO2)cc1 (stereo not drawn) | 0.8% |
| Cc1cc(NC(=O)/C=C/C(=O)N(c2ccccc2C)C(C(=O)NC2CCCC2)c2ccc(F)cc2)no1 (stereo not drawn) | 6.2% |
| O=C(Nc1ccc(C(=O)N2CCCCC2)cc1)c1cccc([N+](=O)[O-])c1 | -1.69% |
| N#Cc1c(N2CCCCC2)nc(N)c2c(N)nc(SCC(=O)O)cc12 | 6.26% |
| COc1ccc(C2Nc3ccccc3C(=O)N2c2ccc(Cl)cc2)cc1Cn1cc([N+](=O)[O-])cn1 (stereo not drawn) | 57.9% (active) |
| COc1ccc(C2CC(c3cccs3)=NN2c2ccccc2)cc1 (stereo not drawn) | 3.12% |
| CCn1c2ccccc2c2cc(NC(=S)N3CCOCC3)ccc21 | 46% |
| O=C(/C=C(O)/C=C/c1ccc(O)cc1)/C=C/c1ccc(O)cc1 | -0.31% |
| CC(C)NC(=S)Nc1cccc2cnccc12 | 15% |
| CCN(CC)C(=O)Oc1ccc(Br)cc1C(=O)Nc1ccc(F)c(Cl)c1 | 86.6% (active) |
| CSC(=S)N/N=C/c1c[nH]c2ccccc12 | 82% (active) |
| O=C(OCC(=O)N1CCN(c2ccccc2)CC1)c1ccc([N+](=O)[O-])s1 | 0.3% |
| Cc1ccc(N2C(=O)N3[C@@H]4c5ccccc5OC[C@@H]4[C@@H](c4ccccc4)[C@@]3(C)C2=O)cc1 | 0.11% |
| CCOC(=O)c1c(C)[nH]c(C(=O)COc2ccc3c(c2)OCO3)c1C | 30.7% |
| CCNC(=O)NC(=O)C(C)OC(=O)C1CCN(S(=O)(=O)c2ccccc2F)CC1 (stereo not drawn) | -0.8% |
| COc1cc(OC)cc(-c2sc3ccc(OC)cc3c2-c2ccc3cc[nH]c3c2)c1 | 13% |
| CCSc1ccccc1C(=O)NCc1ccc(OC)cc1 | -0.68% |
| CC(=O)Nc1ccc(NC(=O)CSc2nnc(COc3ccccc3C)n2CC2CCCO2)cc1 (stereo not drawn) | 1.11% |
